In all, about 5,500 compounds went through this assay and about 2,000 (36%) were called active. Another 18% or so got no clear call; they are omitted. Cut-off read from the data, not from the text of the source: active = normalized growth mostly below about 0.91 (no sharp cut-off); inconclusive = no clear call, values can overlap the other calls; inactive = mostly above about 0.92. The list shows a part of the results.
Test: chemical genetic growth profiling, strain panel (AID 1159580);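 note: tested at 20 µM; growth read once vehicle control cultures reached saturation at 30 °C; 1 = growth at the plate median or of vehicle wells; lower values mean less growth of the strain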
Details: S. cerevisiae deletion strains, growth OD

Measured: normalized growth

COc1ccc2nc3ccccc3c(N)c2c1
active: locus YAR019C, strain CDC15, hits give low values 0.6 | locus YBL105C, strain PKC1, hits give low values 0.592 | locus YBR135W, strain CKS1, hits give low values 0.722 | locus YBR136W, strain MEC1, hits give low values 0.657 | locus YBR160W, strain CDC28, hits give low values 0.661 | locus YDL017W, strain CDC7, hits give low values 0.636 | locus YDL028C, strain MPS1, hits give low values 0.679 | locus YDL108W, strain KIN28, hits give low values 0.737 | locus YDL214C, strain PRR2, hits give low values 0.203 | locus YDR052C, strain DBF4, hits give low values 0.701 | locus YDR054C, strain cdc34, hits give low values 0.625 | locus YDR477W, strain SNF1, hits give low values 0.198 | locus YER123W, strain YCK3, hits give low values 0.195 | locus YER133W, strain GLC7, hits give low values 0.215 | locus YFL029C, strain CAK1, hits give low values 0.579 | locus YFR003C, strain YPI1, hits give low values 0.652 | locus YFR019W, strain FAB1, hits give low values 0.208 | locus YGR040W, strain KSS1, hits give low values 0.21 | locus YGR052W, strain FMP48, hits give low values 0.235 | locus YGR092W, strain DBF2, hits give low values 0.227 | locus YHR030C, strain SLT2, hits give low values 0.188 | locus YHR079C, strain IRE1, hits give low values 0.206 | locus YHR082C, strain KSP1, hits give low values 0.27 | locus YHR205W, strain SCH9, hits give low values 0.151 | locus YIL147C, strain SLN1, hits give low values 0.63 | locus YJL095W, strain BCK1, hits give low values 0.227 | locus YJL157C, strain FAR1, hits give low values 0.176 | locus YJR016C, strain ILV3, hits give low values 0.699 | locus YJR066W, strain TOR1 (second series), hits give low values 0.246 | locus YJR066W, strain TOR1, hits give low values 0.233 | locus YKL048C, strain ELM1, hits give low values 0.264 | locus YKL067W, strain YNK1, hits give low values 0.19 | locus YKL101W, strain HSL1, hits give low values 0.193 | locus YKL193C, strain SDS22, hits give low values 0.659 | locus YKL203C, strain TOR2, hits give low values 0.204 | locus YLR113W, strain HOG1, hits give low values 0.257 | locus YLR133W, strain CKI1, hits give low values 0.199 | locus YLR403W, strain SFP1, hits give low values 0.11 | locus YML070W, strain DAK1, hits give low values 0.207 | locus YMR001C, strain CDC5, hits give low values 0.667 | locus YMR205C, strain PFK2 (second series), hits give low values 0.258 | locus YMR277W, strain FCP1, hits give low values 0.648 | locus YNL006W, strain LST8, hits give low values 0.611 | locus YNL020C, strain ARK1, hits give low values 0.196 | locus YNL161W, strain CBK1, hits give low values 0.525 | locus YNL183C, strain NPR1, hits give low values 0.283 | locus YNL207W, strain RIO2, hits give low values 0.645 | locus YNL222W, strain SSU72, hits give low values 0.638 | locus YNL307C, strain MCK1 (second series), hits give low values 0.202 | locus YOL078W, strain AVO1, hits give low values 0.689 | locus YOL136C, strain PFK27, hits give low values 0.205 | locus YOR061W, strain CKA2, hits give low values 0.186 | locus YOR119C, strain RIO1, hits give low values 0.221 | locus YOR231W, strain MKK1, hits give low values 0.225 | locus YOR329C, strain SCD5, hits give low values 0.607 | locus YPL031C, strain PHO85, hits give low values 0.214 | locus YPL153C, strain RAD53, hits give low values 0.216 | locus YPL204W, strain HRR25, hits give low values 0.198 | locus YPL209C, strain IPL1, hits give low values 0.624 | locus YPL256C, strain CLN2, hits give low values 0.252 | locus YPR025C, strain CCL1, hits give low values 0.637 | locus YPR106W, strain ISR1, hits give low values 0.679 | strain NNK1, hits give low values 0.537 | strain TSCII, hits give low values 0.58
inactive: locus YPR111W, strain DBF20, hits give low values 1
